Measured values as given in PubChem BioAssay AID1159580 (chemical genetic matrix, 2015).
In all, about 5,500 compounds went through this assay and about 2,000 (36%) were called active. Another 18% or so got no clear call; they are omitted. Cut-off read from the data, not from the text of the source: active = normalized growth mostly below about 0.91 (no sharp cut-off); inconclusive = no clear call, values can overlap the other calls; inactive = mostly above about 0.92. The list shows a part of the results.

Assay: chemical genetic growth profiling, strain panel (AID 1159580);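 note: tested at 20 µM; growth read once vehicle control cultures reached saturation at 30 °C; 1 = growth at the plate median or of vehicle wells; lower values mean less growth of the strain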
Conditions: growth OD

Measured: normalized growth

CCCN(CCC)S(=O)(=O)c1ccc(C(=O)O)cc1
inactive: S. cerevisiae deletion strains, locus YJR075W, strain HOC1, stronger effect = lower value 1 | S. cerevisiae deletion strains, locus YKL009W, strain mrt4, stronger effect = lower value 0.998 | S. cerevisiae deletion strains, locus YKL068W, stronger effect = lower value 0.998 | S. cerevisiae deletion strains, locus YKL085W, strain MDH1 (second series), stronger effect = lower value 1 | S. cerevisiae deletion strains, locus YKL085W, strain MDH1, stronger effect = lower value 1 | S. cerevisiae deletion strains, locus YKL160W, strain elf1, stronger effect = lower value 0.971 | S. cerevisiae deletion strains, locus YKL190W, strain CNB1, stronger effect = lower value 0.983 | S. cerevisiae deletion strains, locus YKR001C, strain vps1, stronger effect = lower value 1.02 | S. cerevisiae deletion strains, locus YKR026C, strain gcn3, stronger effect = lower value 0.988 | S. cerevisiae deletion strains, locus YKR091W, strain srl3, stronger effect = lower value 0.993 | S. cerevisiae deletion strains, locus YLL001W, strain dnm1, stronger effect = lower value 0.952 | S. cerevisiae deletion strains, locus YLL026W, stronger effect = lower value 0.984 | S. cerevisiae deletion strains, locus YLL041C, strain sdh2, stronger effect = lower value 0.992 | S. cerevisiae deletion strains, locus YLR027C, strain aat2, stronger effect = lower value 0.973 | S. cerevisiae deletion strains, locus YLR039C, strain RIC1, stronger effect = lower value 1.02 | S. cerevisiae deletion strains, locus YLR058C, strain SHM2, stronger effect = lower value 1 | S. cerevisiae deletion strains, locus YLR102C, strain apc9, stronger effect = lower value 1 | S. cerevisiae deletion strains, locus YLR113W, strain HOG1, stronger effect = lower value 0.976 | S. cerevisiae deletion strains, locus YLR221C, strain rsa3, stronger effect = lower value 0.995 | S. cerevisiae deletion strains, locus YLR258W, strain gsy2, stronger effect = lower value 0.992 | S. cerevisiae deletion strains, locus YLR262C, strain YPT6 (second series), stronger effect = lower value 0.971 | S. cerevisiae deletion strains, locus YLR262C, strain YPT6, stronger effect = lower value 1.01 | S. cerevisiae deletion strains, locus YLR268W, strain sec22, stronger effect = lower value 1.03 | S. cerevisiae deletion strains, locus YLR320W, strain mms22, stronger effect = lower value 0.99 | S. cerevisiae deletion strains, locus YLR330W, strain CHS5, stronger effect = lower value 0.994 | S. cerevisiae deletion strains, locus YLR342W, strain FKS1 (second series), stronger effect = lower value 0.984 | S. cerevisiae deletion strains, locus YLR342W, strain FKS1, stronger effect = lower value 0.961 | S. cerevisiae deletion strains, locus YLR357W, strain rsc2, stronger effect = lower value 0.951 | S. cerevisiae deletion strains, locus YLR370C, strain arc18, stronger effect = lower value 0.974 | S. cerevisiae deletion strains, locus YLR371W, strain rom2, stronger effect = lower value 1.01 | S. cerevisiae deletion strains, locus YLR384C, strain iki3, stronger effect = lower value 0.983 | S. cerevisiae deletion strains, locus YLR418C, strain cdc73, stronger effect = lower value 1.03 | S. cerevisiae deletion strains, locus YML016C, strain PPZ1, stronger effect = lower value 1 | S. cerevisiae deletion strains, locus YML032C, strain rad52, stronger effect = lower value 1.02 | S. cerevisiae deletion strains, locus YML120C, strain ndi1, stronger effect = lower value 0.993 | S. cerevisiae deletion strains, locus YML124C, strain tub3, stronger effect = lower value 1.01 | S. cerevisiae deletion strains, locus YMR058W, strain fet3, stronger effect = lower value 0.991 | S. cerevisiae deletion strains, locus YMR078C, strain ctf18, stronger effect = lower value 1.03 | S. cerevisiae deletion strains, locus YMR125W, strain sto1, stronger effect = lower value 0.983 | S. cerevisiae deletion strains, locus YMR129W, stronger effect = lower value 0.991 | S. cerevisiae deletion strains, locus YMR205C, strain PFK2, stronger effect = lower value 0.984 | S. cerevisiae deletion strains, locus YMR223W, strain ubp8, stronger effect = lower value 0.992 | S. cerevisiae deletion strains, locus YMR231W, strain pep5, stronger effect = lower value 0.986 | S. cerevisiae deletion strains, locus YMR263W, strain SAP30, stronger effect = lower value 1 | S. cerevisiae deletion strains, locus YMR307W, strain GAS1, stronger effect = lower value 1 | S. cerevisiae deletion strains, locus YNL067W, strain RPL9B, stronger effect = lower value 1.01 | S. cerevisiae deletion strains, locus YNL071W, strain lat1, stronger effect = lower value 0.999 | S. cerevisiae deletion strains, locus YNL128W, strain TEP1, stronger effect = lower value 1.01 | S. cerevisiae deletion strains, locus YNL153C, strain GIM3, stronger effect = lower value 1.01 | S. cerevisiae deletion strains, locus YNL183C, strain NPR1, stronger effect = lower value 0.97 | S. cerevisiae deletion strains, locus YNL209W, strain ssb2, stronger effect = lower value 1.01 | S. cerevisiae deletion strains, locus YNL233W, strain BNI4, stronger effect = lower value 0.999 | S. cerevisiae deletion strains, locus YNL248C, strain rpa49, stronger effect = lower value 0.989 | S. cerevisiae deletion strains, locus YNL250W, strain rad50, stronger effect = lower value 1.01 | S. cerevisiae deletion strains, locus YNL271C, strain bni1, stronger effect = lower value 1.01 | S. cerevisiae deletion strains, locus YNL298W, strain CLA4, stronger effect = lower value 1.01 | S. cerevisiae deletion strains, locus YNL307C, strain MCK1, stronger effect = lower value 1.01 | S. cerevisiae deletion strains, locus YNL322C, strain KRE1 (second series), stronger effect = lower value 0.99 | S. cerevisiae deletion strains, locus YNL322C, strain KRE1, stronger effect = lower value 0.997 | S. cerevisiae deletion strains, locus YNR049C, strain mso1, stronger effect = lower value 0.984 | S. cerevisiae deletion strains, locus YNR052C, strain pop2, stronger effect = lower value 1.02 | S. cerevisiae deletion strains, locus YOL006C, strain TOP1, stronger effect = lower value 1.05 | S. cerevisiae deletion strains, locus YOL012C, strain htz1 0.687 | S. cerevisiae deletion strains, locus YOL147C, strain pex11, stronger effect = lower value 1 | S. cerevisiae deletion strains, locus YOR001W, strain rrp6, stronger effect = lower value 0.98 | S. cerevisiae deletion strains, locus YOR061W, strain CKA2, stronger effect = lower value 1 | S. cerevisiae deletion strains, locus YOR069W, strain VPS5, stronger effect = lower value 0.995 | S. cerevisiae deletion strains, locus YOR070C, strain gyp1, stronger effect = lower value 1 | S. cerevisiae deletion strains, locus YOR080W, strain dia2, stronger effect = lower value 0.982 | S. cerevisiae deletion strains, locus YOR083W, strain WHI5, stronger effect = lower value 0.953 | S. cerevisiae deletion strains, locus YOR106W, strain vam3, stronger effect = lower value 0.971 | S. cerevisiae deletion strains, locus YOR136W, strain idh2, stronger effect = lower value 1.02 | S. cerevisiae deletion strains, locus YOR144C, strain elg1, stronger effect = lower value 1.01 | S. cerevisiae deletion strains, locus YOR184W, strain ser1, stronger effect = lower value 1.04 | S. cerevisiae deletion strains, locus YOR231W, strain MKK1, stronger effect = lower value 0.976 | S. cerevisiae deletion strains, locus YOR265W, strain rbl2, stronger effect = lower value 0.992 | S. cerevisiae deletion strains, locus YOR270C, strain vph1, stronger effect = lower value 1 | S. cerevisiae deletion strains, locus YOR290C, strain snf2, stronger effect = lower value 1.01 | S. cerevisiae deletion strains, locus YOR316C, strain cot1, stronger effect = lower value 1.01 | S. cerevisiae deletion strains, locus YPL051W, strain arl3, stronger effect = lower value 0.984 | S. cerevisiae deletion strains, locus YPL055C, strain LGE1, stronger effect = lower value 0.976 | S. cerevisiae deletion strains, locus YPL078C, strain atp4, stronger effect = lower value 0.953 | S. cerevisiae deletion strains, locus YPL106C, strain sse1, stronger effect = lower value 1.01 | S. cerevisiae deletion strains, locus YPL240C, strain hsp82, stronger effect = lower value 0.977 | S. cerevisiae deletion strains, locus YPL241C, strain CIN2, stronger effect = lower value 0.991 | S. cerevisiae deletion strains, locus YPL256C, strain CLN2, stronger effect = lower value 1.04 | S. cerevisiae deletion strains, locus YPR119W, strain clb2, stronger effect = lower value 1.01 | S. cerevisiae deletion strains, locus YPR141C, strain kar3, stronger effect = lower value 1 | S. cerevisiae deletion strains, locus YPR163C, strain tif3, stronger effect = lower value 1.01 | S. cerevisiae deletion strains, locus YPR167C, strain met16, stronger effect = lower value 1.01 | S. cerevisiae deletion strains, strain wtn01, stronger effect = lower value 1.01 | S. cerevisiae strains, strain wild type, stronger effect = lower value 0.99
